The list is a sample of the results.
aSyn 5UTR act – Activators via SNCA 5'UTR binding, MLPCN; alpha-synuclein 5'UTR reporter, activators screen; activity score, % (tested at 7.5 µM), hits read low; 300,000 compounds, 7.1% hits; in the data active means activity score below about -60%
Of the large screens only hits and unclear results are named; the others gave an inactive call.

COc1ccc(/C=c2/sc3n(c2=O)C(c2ccccc2OC)C2=C(N=3)c3ccccc3CC2)cc1O (stereo not given)	none
COc1ccccc1OCCCC(=O)Nc1nccs1	aSyn 5UTR act -97
CC1(C)CC(=O)c2sc(N3CCCCC3)nc2C1	aSyn 5UTR act -91
Cn1c(/C=C/c2ccccc2[N+](=O)[O-])nc2ccccc2c1=O	aSyn 5UTR act -133
CCc1ccc(Nc2cc(=O)n(C3CCCCC3)c(=O)[nH]2)cc1	aSyn 5UTR act -79
Cc1cc(SCC(=O)c2ccccc2)nc(C)n1	aSyn 5UTR act -115
C=CCOc1c(Cl)cc(C(=S)N2CCCC2)cc1OCC	aSyn 5UTR act -95
CCC1(c2ccccc2)NC(=S)N(c2ccc(C)cc2)N1 (stereo not given)	aSyn 5UTR act -85
Clc1ccc(/C=N/N2CCCCC2)cc1	aSyn 5UTR act -103
Cc1nnc(NC(=O)Nc2cccc(Cl)c2)s1	aSyn 5UTR act -122
Cc1ccc(CN(C(=O)c2cc3ccccc3oc2=O)C2CCS(=O)(=O)C2)cc1 (stereo not given)	aSyn 5UTR act -104.1
Cc1ccc(/C=C/c2nnc(-c3ccc(C)cc3)o2)cc1	aSyn 5UTR act -69
Cc1ccc(-c2cc(NC(=O)c3ccccc3)on2)cc1	aSyn 5UTR act -190
Cc1nc(N)sc1-c1csc(Nc2ccccc2)n1	aSyn 5UTR act -129.7
Clc1ccc(-c2csc(-c3cccnc3)n2)s1	aSyn 5UTR act -70
CCSc1nnc(NC(=O)C2Cc3ccccc3CN2S(=O)(=O)CC)s1 (stereo not given)	aSyn 5UTR act -87.6
O=C(Cc1ccccc1[N+](=O)[O-])NCc1ccc2c(c1)OCO2	aSyn 5UTR act -123
Cc1cccc(C)c1Nc1nnc(SCc2nc3ccccc3s2)s1	aSyn 5UTR act -85
CCS(=O)(=O)N1Cc2ccccc2CC1C(=O)Nc1nc2c(C)cccc2s1 (stereo not given)	aSyn 5UTR act -68.8
CC(=C\c1ccccc1)/C=C1/SC(=S)N(CCCC(=O)O)C1=O	none
O=C(NNC(=S)Nc1ccccc1)c1ccc2ncccc2c1	aSyn 5UTR act -97.2
O=[N+]([O-])c1c(Nc2ccccc2O)cc(N2CCOCC2)c2nonc12	none
Cc1ccc(NC(=O)c2ccc(OC(=O)CCN3C(=O)c4ccccc4C3=O)cc2)cc1	aSyn 5UTR act -146
Clc1ccccc1/C=C/c1nc(-c2ccccn2)no1	none
CN1CCN(c2ccc(NC(=O)COc3ccccc3Cl)cc2)CC1	aSyn 5UTR act -65
Oc1sc(C=Nc2ccc(F)cc2)c2ccccc12	aSyn 5UTR act -227
N/C(=N/OC(=O)c1ccccc1Cl)c1nonc1N	aSyn 5UTR act -84.9
CC(C)(C)c1nnc2sc(SCC(=O)c3ccc4c(c3)OCCO4)nn2c1=O	aSyn 5UTR act -156
Cc1ccc2oc(/N=C(\N)NC(=O)C(C)(C)C)nc2c1	none
COC(=O)c1cc(NC(=O)/C=C/c2ccccc2)ccc1O	aSyn 5UTR act -140.5
O=C(Nc1ccccc1)C1=C[C@H](c2ccccc2)C[C@H](OCCCCO)O1	aSyn 5UTR act -147
Cc1cc(C(F)(F)F)c(C#N)c(SCC(=O)Nc2nc3cc(Br)ccc3s2)n1	aSyn 5UTR act -176.1
CCOc1ccc(NC(=O)c2ccccc2OCC(=O)c2ccccc2)cc1	aSyn 5UTR act -83.3
Cc1cc(/C=N/NC(=O)c2cccs2)c(C)n1-c1cnccn1	aSyn 5UTR act -169.6
Cc1ccc(C(=O)OCC(=O)NCc2cccs2)c(C)c1	aSyn 5UTR act -75.2
Cc1ccccc1-c1nc(Cc2ccccc2)no1	aSyn 5UTR act -129
COC(=O)Nc1ccc(S(=O)(=O)N2CCCc3ccccc32)cc1	none
COc1ccc(/C=C(\CC(=O)O)c2nc3ccccc3o2)cc1	aSyn 5UTR act -109
CC(=O)CSc1nc2ccccc2o1	aSyn 5UTR act -75
COc1ccc(/C(C)=N/NC(=O)OC(C)(C)C)cc1[N+](=O)[O-]	aSyn 5UTR act -68
COCCOCCn1c(/C=C/c2ccccc2)nc2ccccc21	aSyn 5UTR act -97
COc1ccc(/C=N/Nc2nc(Nc3ccccc3)nc(N3CCCCC3)n2)cc1OC	aSyn 5UTR act -110.6
CCOc1ccc2[nH]c3ncccc3c(=O)c2c1	aSyn 5UTR act -138.6
CSc1nsc(SCC(=O)Nc2ccc(F)cc2F)n1	aSyn 5UTR act -101
COc1ccc(C(=O)/C=C/Nc2ccc([N+](=O)[O-])cc2)cc1	aSyn 5UTR act -106
Nc1c(-c2ccc3c(c2)OCCO3)oc2ccccc2c1=O	aSyn 5UTR act -145
CCc1cc2c(=O)c(-c3nc4ccccc4[nH]3)coc2cc1OC(=O)N1CCOCC1	aSyn 5UTR act -75.3
Cn1c2ccc(CC(=O)O)cc2c2cc(CC(=O)O)ccc21	aSyn 5UTR act -65
Cc1c(C(=O)NNC(=S)Nc2cccc(Cl)c2)nnn1-c1ccccc1	aSyn 5UTR act -69
CCCc1ccc(OCC(=O)Nc2cc(S(=O)(=O)CC)ccc2O)cc1	aSyn 5UTR act -170.6
CN1CCN(C(=O)c2cc(COc3ccccc3)on2)[C@@H](c2ccccc2)C1	aSyn 5UTR act -166
